Source: the supplement of paper PMC11732987, “Enantioselective OTUD7B fragment discovery through chemoproteomics screening and high-throughput optimisation” (Communications Chemistry, 2025)

Key:
Experiment in all cases: log2 ratio of Biotin-Ahx-Ub-VS probe labelling (fragment/DMSO); higher = less target engagement (more negative = stronger competition), active = hit call of the paper (q ≤ 0.05, log2 ratio ≤ -1)
Conditions in all cases: compound concentration: 200 uM; treatment time: 3 h
USP19 = target: T1, USP19 (UniProt O94966)
T1 sequence (whole entry): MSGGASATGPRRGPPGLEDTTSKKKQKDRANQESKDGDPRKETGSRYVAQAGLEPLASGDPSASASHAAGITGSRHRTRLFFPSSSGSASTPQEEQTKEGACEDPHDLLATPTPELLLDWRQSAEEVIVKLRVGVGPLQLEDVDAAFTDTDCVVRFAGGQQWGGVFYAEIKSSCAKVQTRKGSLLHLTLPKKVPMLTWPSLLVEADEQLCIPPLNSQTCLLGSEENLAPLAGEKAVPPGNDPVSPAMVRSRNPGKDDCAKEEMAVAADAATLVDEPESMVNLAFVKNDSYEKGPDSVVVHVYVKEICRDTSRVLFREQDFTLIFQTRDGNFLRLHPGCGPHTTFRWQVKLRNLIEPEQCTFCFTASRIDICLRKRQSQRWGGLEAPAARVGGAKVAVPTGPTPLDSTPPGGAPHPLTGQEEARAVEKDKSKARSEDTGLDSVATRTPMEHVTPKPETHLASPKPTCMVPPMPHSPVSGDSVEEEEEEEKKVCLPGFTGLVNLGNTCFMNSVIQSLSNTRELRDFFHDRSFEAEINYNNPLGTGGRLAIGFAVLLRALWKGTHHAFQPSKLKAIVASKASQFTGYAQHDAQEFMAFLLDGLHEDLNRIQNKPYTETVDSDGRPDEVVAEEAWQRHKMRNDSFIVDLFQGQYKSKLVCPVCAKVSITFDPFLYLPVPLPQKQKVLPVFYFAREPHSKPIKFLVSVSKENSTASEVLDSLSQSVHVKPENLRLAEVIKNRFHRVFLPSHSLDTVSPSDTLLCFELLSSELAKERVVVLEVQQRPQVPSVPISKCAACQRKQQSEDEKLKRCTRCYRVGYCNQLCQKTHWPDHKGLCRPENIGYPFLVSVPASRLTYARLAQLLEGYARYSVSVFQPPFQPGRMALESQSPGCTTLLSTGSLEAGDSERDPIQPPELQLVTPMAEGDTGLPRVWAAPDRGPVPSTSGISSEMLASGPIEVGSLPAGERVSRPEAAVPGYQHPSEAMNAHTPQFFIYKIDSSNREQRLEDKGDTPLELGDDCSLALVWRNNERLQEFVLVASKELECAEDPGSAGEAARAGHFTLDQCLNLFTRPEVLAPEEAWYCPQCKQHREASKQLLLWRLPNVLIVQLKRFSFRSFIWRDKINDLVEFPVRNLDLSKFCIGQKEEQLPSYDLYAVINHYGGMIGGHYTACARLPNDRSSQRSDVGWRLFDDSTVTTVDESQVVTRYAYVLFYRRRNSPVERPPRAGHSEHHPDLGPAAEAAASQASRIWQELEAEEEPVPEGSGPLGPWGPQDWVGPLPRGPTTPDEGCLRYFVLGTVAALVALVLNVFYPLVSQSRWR
Procedure, shortened: (§1)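 Labelled DUBs from HEK293T lysate were NeutrAvidin-enriched, digested with LysC and trypsin, and run by diaPASEF LC-MS/MS. Before that, each 495 µg sample in Tris/CHAPS/IGEPAL buffer with protease inhibitors was treated in triplicate with fragment at 200 µM or vehicle for 3 h, then with Biotin-Ahx-Ub-VS at 0.5 µM final for 1 h. Values are average log2 ratios of fragment over vehicle by unpaired t-test, based on global-median-normalised Spectronaut label-free quantities from proteins with ≥2 unique peptides.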

USP22 = target: T2, USP22 (UniProt Q9UPT9)
T2 sequence (whole entry): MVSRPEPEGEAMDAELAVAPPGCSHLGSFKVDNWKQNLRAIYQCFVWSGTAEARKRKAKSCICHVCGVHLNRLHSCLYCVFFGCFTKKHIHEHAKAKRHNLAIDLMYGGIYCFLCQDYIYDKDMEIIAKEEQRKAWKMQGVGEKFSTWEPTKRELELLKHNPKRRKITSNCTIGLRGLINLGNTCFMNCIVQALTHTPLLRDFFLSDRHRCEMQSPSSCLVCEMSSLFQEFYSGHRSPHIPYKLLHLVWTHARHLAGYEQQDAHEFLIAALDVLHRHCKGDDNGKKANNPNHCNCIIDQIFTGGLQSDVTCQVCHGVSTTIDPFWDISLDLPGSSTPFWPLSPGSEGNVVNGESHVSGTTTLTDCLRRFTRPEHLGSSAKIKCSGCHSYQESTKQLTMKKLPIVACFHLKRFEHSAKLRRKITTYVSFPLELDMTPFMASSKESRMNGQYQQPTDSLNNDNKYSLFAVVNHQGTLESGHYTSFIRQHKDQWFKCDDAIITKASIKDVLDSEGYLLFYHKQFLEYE
Procedure, shortened: as §1

USP24 = USP24 (UniProt Q9UPU5)
Chain of USP24 (Q9UPU5 whole entry): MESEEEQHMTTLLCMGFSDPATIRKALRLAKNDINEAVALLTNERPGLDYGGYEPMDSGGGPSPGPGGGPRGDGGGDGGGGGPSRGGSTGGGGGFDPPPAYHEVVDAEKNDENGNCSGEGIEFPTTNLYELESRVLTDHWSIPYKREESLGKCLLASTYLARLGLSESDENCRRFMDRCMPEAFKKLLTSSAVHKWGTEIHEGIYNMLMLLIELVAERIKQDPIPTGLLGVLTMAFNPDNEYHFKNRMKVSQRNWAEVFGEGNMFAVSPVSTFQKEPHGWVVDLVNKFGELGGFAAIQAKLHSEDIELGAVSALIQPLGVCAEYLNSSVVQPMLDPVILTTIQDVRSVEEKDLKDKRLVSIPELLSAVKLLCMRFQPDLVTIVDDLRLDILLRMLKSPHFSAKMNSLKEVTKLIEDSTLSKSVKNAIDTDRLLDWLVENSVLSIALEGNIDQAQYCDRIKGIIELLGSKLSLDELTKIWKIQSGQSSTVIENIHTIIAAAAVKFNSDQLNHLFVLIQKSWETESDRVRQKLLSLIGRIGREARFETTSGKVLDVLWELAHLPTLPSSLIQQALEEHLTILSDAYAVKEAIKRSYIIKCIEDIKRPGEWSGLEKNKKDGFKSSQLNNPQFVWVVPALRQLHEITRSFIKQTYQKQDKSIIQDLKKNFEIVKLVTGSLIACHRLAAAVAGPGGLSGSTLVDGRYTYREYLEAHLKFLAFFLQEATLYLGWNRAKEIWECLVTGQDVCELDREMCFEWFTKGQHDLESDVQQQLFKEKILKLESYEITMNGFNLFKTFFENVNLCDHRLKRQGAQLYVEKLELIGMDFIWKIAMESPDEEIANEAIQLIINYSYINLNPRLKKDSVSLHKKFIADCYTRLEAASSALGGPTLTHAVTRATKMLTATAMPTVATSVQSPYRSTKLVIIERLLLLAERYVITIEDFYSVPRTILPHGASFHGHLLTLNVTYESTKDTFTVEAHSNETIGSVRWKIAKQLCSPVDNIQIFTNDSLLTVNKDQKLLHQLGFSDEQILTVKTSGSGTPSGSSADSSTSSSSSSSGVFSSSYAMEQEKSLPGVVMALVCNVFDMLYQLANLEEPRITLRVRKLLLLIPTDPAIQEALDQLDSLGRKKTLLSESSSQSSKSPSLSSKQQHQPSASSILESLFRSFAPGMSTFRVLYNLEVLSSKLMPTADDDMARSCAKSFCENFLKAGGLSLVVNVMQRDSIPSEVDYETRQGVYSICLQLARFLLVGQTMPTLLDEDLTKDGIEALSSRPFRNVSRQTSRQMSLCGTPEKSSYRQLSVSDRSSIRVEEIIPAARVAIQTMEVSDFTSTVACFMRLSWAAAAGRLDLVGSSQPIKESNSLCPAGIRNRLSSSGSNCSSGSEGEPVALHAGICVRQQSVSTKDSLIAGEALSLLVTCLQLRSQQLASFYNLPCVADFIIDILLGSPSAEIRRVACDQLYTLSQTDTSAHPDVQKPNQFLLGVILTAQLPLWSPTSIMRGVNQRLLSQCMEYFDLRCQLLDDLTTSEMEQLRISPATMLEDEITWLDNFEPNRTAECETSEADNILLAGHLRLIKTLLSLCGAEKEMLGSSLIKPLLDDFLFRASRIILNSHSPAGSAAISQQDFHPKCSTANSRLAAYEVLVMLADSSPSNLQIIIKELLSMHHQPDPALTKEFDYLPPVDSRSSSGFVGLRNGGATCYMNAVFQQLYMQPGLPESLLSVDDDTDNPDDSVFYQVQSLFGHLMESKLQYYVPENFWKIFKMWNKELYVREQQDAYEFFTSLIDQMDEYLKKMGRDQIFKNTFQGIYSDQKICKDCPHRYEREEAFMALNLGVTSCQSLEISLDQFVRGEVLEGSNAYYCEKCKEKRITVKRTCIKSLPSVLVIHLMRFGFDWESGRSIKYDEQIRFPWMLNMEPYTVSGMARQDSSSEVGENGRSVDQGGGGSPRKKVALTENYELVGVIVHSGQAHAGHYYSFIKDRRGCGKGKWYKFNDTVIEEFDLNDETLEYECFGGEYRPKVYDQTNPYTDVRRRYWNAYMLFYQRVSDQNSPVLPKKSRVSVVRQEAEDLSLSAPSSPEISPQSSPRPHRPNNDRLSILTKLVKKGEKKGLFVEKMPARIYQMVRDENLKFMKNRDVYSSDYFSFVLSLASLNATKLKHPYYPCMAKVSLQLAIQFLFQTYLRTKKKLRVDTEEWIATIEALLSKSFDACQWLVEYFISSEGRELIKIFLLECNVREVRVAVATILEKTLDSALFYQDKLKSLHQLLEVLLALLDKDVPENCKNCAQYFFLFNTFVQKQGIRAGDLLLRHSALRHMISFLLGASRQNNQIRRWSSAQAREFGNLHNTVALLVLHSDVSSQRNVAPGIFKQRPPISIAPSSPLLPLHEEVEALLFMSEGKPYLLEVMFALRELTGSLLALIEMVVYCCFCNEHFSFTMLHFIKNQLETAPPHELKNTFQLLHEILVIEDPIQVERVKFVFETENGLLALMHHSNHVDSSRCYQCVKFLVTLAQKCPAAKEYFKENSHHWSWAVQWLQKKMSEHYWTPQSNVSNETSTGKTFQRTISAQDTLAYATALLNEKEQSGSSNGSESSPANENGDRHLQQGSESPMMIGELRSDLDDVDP
Procedure, shortened: as §1

USP25 = target: T3, USP25 (UniProt Q9UHP3)
T3 sequence (whole entry): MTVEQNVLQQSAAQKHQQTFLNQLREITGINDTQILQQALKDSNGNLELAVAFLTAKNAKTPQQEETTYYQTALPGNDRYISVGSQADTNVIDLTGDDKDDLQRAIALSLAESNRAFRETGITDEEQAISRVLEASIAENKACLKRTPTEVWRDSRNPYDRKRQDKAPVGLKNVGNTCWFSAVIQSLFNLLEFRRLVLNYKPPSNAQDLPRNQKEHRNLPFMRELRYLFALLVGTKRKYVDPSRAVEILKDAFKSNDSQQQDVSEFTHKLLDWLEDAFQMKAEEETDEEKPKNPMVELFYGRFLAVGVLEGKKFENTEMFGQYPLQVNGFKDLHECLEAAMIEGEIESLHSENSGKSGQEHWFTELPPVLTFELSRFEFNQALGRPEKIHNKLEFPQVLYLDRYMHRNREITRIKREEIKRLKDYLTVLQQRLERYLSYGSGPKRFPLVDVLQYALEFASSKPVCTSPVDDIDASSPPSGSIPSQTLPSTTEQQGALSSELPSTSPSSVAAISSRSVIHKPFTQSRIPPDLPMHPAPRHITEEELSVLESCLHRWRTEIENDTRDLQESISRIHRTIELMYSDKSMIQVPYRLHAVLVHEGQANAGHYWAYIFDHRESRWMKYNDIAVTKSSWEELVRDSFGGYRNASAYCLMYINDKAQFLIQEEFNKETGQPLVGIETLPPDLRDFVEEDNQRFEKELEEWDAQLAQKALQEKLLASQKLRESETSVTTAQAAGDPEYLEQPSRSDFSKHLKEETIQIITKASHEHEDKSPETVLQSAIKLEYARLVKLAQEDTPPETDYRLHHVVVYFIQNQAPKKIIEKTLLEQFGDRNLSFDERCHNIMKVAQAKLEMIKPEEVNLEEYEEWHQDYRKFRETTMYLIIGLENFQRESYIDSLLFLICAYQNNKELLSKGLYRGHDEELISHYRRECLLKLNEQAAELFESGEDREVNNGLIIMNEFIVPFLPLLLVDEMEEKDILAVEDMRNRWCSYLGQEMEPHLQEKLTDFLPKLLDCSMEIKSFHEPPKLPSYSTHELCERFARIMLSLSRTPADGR
Procedure, shortened: as §1

USP28 = target: T4, USP28 (UniProt Q96RU2)
T4 sequence (whole entry): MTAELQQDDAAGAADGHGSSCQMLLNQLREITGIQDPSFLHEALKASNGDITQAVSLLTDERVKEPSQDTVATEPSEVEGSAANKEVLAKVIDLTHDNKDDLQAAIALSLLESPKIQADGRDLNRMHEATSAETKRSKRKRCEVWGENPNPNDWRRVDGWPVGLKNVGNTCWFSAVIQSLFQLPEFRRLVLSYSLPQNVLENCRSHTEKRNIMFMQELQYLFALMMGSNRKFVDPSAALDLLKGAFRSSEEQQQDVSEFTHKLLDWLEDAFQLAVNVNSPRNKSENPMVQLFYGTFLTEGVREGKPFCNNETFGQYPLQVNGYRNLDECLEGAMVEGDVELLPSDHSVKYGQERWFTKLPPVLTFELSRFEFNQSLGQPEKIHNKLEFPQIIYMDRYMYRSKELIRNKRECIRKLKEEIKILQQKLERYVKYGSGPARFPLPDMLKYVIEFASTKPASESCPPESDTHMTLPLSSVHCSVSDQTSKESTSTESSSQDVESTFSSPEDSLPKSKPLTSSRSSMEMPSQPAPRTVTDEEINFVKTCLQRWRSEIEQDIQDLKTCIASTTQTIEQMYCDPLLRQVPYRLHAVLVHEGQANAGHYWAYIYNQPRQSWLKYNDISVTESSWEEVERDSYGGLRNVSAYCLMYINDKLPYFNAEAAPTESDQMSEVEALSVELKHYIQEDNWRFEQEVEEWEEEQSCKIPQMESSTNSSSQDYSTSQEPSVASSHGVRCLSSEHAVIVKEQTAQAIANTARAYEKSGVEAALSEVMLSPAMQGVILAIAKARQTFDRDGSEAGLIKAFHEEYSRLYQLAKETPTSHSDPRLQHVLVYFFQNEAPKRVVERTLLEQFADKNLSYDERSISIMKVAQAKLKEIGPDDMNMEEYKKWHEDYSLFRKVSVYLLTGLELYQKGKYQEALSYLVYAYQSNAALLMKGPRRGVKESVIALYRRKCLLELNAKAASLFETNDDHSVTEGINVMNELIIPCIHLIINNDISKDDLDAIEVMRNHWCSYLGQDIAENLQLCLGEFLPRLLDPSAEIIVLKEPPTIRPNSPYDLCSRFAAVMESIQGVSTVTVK
Procedure, shortened: as §1

Measured: log2 ratio of Biotin-Ahx-Ub-VS probe labelling

CN1c2ccccc2C(NC(=O)CCl)CS1(=O)=O (stereo not given)
inactive: USP19 -0.159 | USP22 -0.303 | USP24 -0.201 | USP25 -0.52 | USP28 -0.788
